# Source: PubChem BioAssay AID540317 (National Center for Advancing Translational Sciences (NCATS), 2011)
# About 2,200 (0.56%) of roughly 390,000 compounds were called active. Not shown: some 3% with an inconclusive outcome. Calls come from the whole dose curve; as a rule, active = well fitted inhibition curve with a large enough effect; inconclusive = small, poorly fitted or top-dose-only effect; inactive = no such curve, though single readings can be large or run the other way. The sample as a whole holds a higher share of actives than the screen did.
# Biological target: Chromobox protein homolog 1 (Homo sapiens) (UniProt P83916)
# Sequence (P83916 whole entry, looked up): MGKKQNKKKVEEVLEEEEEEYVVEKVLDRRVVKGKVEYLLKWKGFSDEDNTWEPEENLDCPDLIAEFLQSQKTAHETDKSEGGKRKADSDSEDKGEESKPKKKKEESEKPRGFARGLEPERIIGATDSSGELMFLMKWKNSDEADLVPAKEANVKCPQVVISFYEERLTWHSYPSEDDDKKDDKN
# Assay: HTS for Inhibitors of HP1-beta Chromodomain Interactions with Methylated Histone Tails; note: nearly all actives have a fitted effect of over 70% in size
# Settings: AlphaScreen HP1-beta / biotin-H3K9me3 peptide binding; series mostly up to 114 µM; activity change, negative = inhibition: at the top concentration
# Description: As our understanding of epigenetics expands, it is becoming clear that players in this field are potential targets for drug development. This area of epigenetic therapy has established applications for the treatment of cancer and neurological diseases. We have been involved in this field for a number of years and have performed high-throughput screens to identify the first small molecule inhibitors of protein methyltransferases. These methyltransferases target multiple substrates, and thus regulate many arms of an epigenetic pathway. The methylation of different substrates often generates docking sites for effector proteins that harbor binding domains (chromo, tudor, PHD, MBT and ANK repeats). It has been proposed that the binding sites generated for different proteins by these post-translational modifcations mediate downstream effects on chromatin. Consistent with this theory, di- and tri-methylation of histone H3K9 facilitates the binding of heterochromatin protein HP1. The HP1 protein harbors a chromodomain that is responsible for the methyl-dependent interaction between HP1 and lysine 9 of histone H3. HP1 was first described in flies as a heterochromatin associated protein that can regulate gene silencing. It harbors a chromodomain that binds H3K9me3. In addition, it harbors a chromoshadow domain that interacts with a large number of proteins that are involved in heterochromatin formation and gene repression. There are three highly related HP1 isoforms. All three variants are associated with pericentric heterochromatin and it is not clear whether they have specific or redundant functions. MPP8 is also involved in the repression of gene in euchromatic regions (unpublished data) and like HP1 its chromodomain binds H3K9me3. MPP8 harbors an ankyrin repeat region that is likely involved in binding and recruiting interacting proteins with transcriptional repressive function, much like the chromoshadow domain of HP1 does. We hypothesize that by inhibiting specific protein-protein interactions we will be able to develop compounds that block a single arm of an epigenetic pathway. The specificity attained by blocking a single protein-protein interaction will be far greater than that attained by blocking the enzyme that regulates one of many interactions. Low-affinity protein-protein interactions (Kd in the single- to double-digit micromolar range) such as those discussed here have been very difficult to assay by traditional techniques such as fluorescence polarization or fluorescence resonance energy transfer. We have developed a sensitive chemiluminescence-based assay (Quinn, et al. 2009), which serves as the starting point for this project. The following is a validation assay to identify lead compounds that can block methyl-dependent protein-protein interactions (specifically HP1-beta), which can be used as probes to analyze these methyl-driven interactions and perhaps even developed into targeted epigenetic therapies. NIH Chemical Genomics Center [NCGC] NIH Molecular Libraries Probe Centers Network [MLPCN] MLPCN Grant: DA031087 Assay Submitter (PI): Mark Bedford, University of Texas, Medical Anderson Cancer Center, TX
# To each well, 2 uL of HP1-beta protein (final 50 nM) and 1 uL biotinylated histone peptide trimethylated at Lys9 [b-H3(1-18)K9me3] (final 50 nM) was added in 1x PBS buffer, pH 7.4, containing 0.01% Tween-20 using a nanoliter dispenser. Formation of a protein-peptide complex proceeded at room temperature for 30 min. A Kalypsys pin-tool was employed to transfer 23 nL of library compound solution in DMSO to each well. Aurintricarboxylic acid (ATA) was used as an intraplate control with a 12-point titration in duplicate. Following a 30 min incubation of the protein-peptide complex with compounds at room temperature, a mixture of 40 ug/mL each streptavidin-coated donor and nickel chelate acceptor AlphaScreen beads (final 10 ug/mL) was added in a 1 uL dispense for a final volume of 4 uL. […]
# Potency is the fitted concentration of half-maximal effect.
Structure (SMILES),"activity change, negative = inhibition",Potency
C=CCOC(=O)c1ccccc1C(=O)OCC=C,39.4% (inactive),–
Cc1ccc2c(c1)C1CN(C)CCC1N2C(=O)c1ccccc1NS(=O)(=O)c1ccc(F)cc1C (stereo not given),39.3% (inactive),–
Nc1nc(NC(=O)/C=C/c2ccc(F)cc2)nn1-c1ccccc1,40.4% (inactive),–
O=C(COc1ccccc1Cl)Nc1ccc2nc(SCC(=O)N3CCCC3)sc2c1,35.7% (inactive),–
O=C(Cc1ccc(Cl)cc1)NCCN1CCN(C(=O)Cc2ccc(Cl)cc2)CC1,42.7% (inactive),–
COc1ccc(N2C(=O)/C(=C/c3ccco3)C(=O)NC2=S)cc1,–,14.1 µM (active)
Brc1cc(Br)c(Oc2cc(Br)c(Br)cc2Br)cc1Br,76.4% (inactive),–
O=c1c2ccccc2ccc2ccc(P(=O)(O)O)cc12,46.3% (inactive),–
CCOc1ccc(S(=O)(=O)NCc2ccc3c(c2)OCO3)cc1C,64.4% (inactive),–
Cc1cc2n(n1)C(c1cc(C(C)(C)C)c(O)cc1O)Nc1ccccc1-2 (stereo not given),42.3% (inactive),–
Cc1cc(C)c2c(c1)NP(=S)(c1ccccc1)N2 (stereo not given),–,50.1 µM (active)
O=C(O)C1CSC(c2cccnc2)N1 (stereo not given),–,17.8 µM (active)
CCn1cc2nc(SCc3ccccc3Cl)n(CCc3ccccc3)c(=O)c2n1,38.9% (inactive),–
COc1cc(Cl)ccc1Nc1ncc(C(=O)N2CCN(c3ccccc3OC)CC2)c2ccccc12,64.1% (inactive),–
O=C(CSc1ccccc1)Nc1ccc(C(=O)Nc2cccc(O)c2)cc1,61.2% (inactive),–
c1ccc(CCNC2CCCCCC2)cc1,-14.7% (inactive),–
C[C@H]1CN([C@@H](C)CO)C(=O)Cc2cc(NC(=O)Cc3ccccc3)ccc2O[C@H]1CN(C)S(=O)(=O)c1cccs1,47.4% (inactive),–
COc1ccc(CNC(=O)c2cc3c(-c4ccccc4F)nn(C)c3s2)c(OC)c1,51.6% (inactive),–

Structure (SMILES),"activity change, negative = inhibition",Potency
O=C(Cc1ccccc1[N+](=O)[O-])N1CCN(Cc2ccc3c(c2)OCO3)CC1,23.3% (inactive),–
O=C(Cc1ccccc1)N1CCN(C2CCCCCC2)CC1,–,79.4 µM (active)
CCOCCCNC(=O)c1c(NC(=O)c2nc(SC)ncc2Cl)sc2c1CCCC2,44.8% (inactive),–
O=C(O)c1cc[c]([Sb](=[O])([OH])[OH])cc1[N+](=O)[O-],–,0.794 µM (active)
CCOC(=O)CNC(=O)N1c2ccccc2Sc2ccccc21,52.7% (inactive),–
CCN(CC)c1ccc(C2C(C(N)=O)=C(C)Nc3nc(SCc4ccccc4)nn32)cc1 (stereo not given),33.2% (inactive),–
O=c1[nH]c(=S)[nH]c(O)c1/C=C1\C=Nc2ccccc21,42.9% (inactive),–
CN(C(=O)CSc1nc2ccc(NC(=O)COc3ccccc3)cc2s1)c1ccccc1,43% (inactive),–
COc1ccccc1CN1CCN(C(=O)Cc2ccccc2)CC1,–,14.1 µM (active)
Cc1ccsc1/C=N/NC(=O)Cc1cc(=O)[nH][nH]1,66.6% (inactive),–
c1ccc(CC2CCCCN2)cc1 (stereo not given),14.8% (inactive),–
CCc1ccc(C2C(C#N)=C(N)Oc3n[nH]c(CC(=O)OC)c32)cc1 (stereo not given),42.7% (inactive),–
CCc1ccccc1NC(=O)c1sc2nc3c(cc2c1N)CN(Cc1ccccc1)CC3,39.4% (inactive),–
O=C(OCC(=O)c1cccs1)C1=COCCO1,30.1% (inactive),–
O=C(c1ccccc1[N+](=O)[O-])N1CCC2(CC1)OCCO2,32% (inactive),–
CC(=O)c1ccc(OC(=O)N2CCOCC2)cc1,60% (inactive),–
COc1cccc(N2C(=O)NC(=O)/C(=C\c3ccc([N+](=O)[O-])s3)C2=O)c1,–,31.6 µM (active)
